Each structure is given as a SMILES string. Inconclusive results are not listed. Where a call stands in place of a potency, no number is given. Active and inactive are the calls of the source. The call rests on the fitted dose curve.

The nature of the test: qHTS assay to identify small molecule agonists of H2AX - cell viability counter screen (AID 1224847). Further: top concentration of the series differs between compounds; nearly all actives have a fitted effect of over 30% in size. As to conditions: CHO-K1 viability, CellTiter-Glo luminescence, 3 h; series mostly up to 154 µM. The text has this: National Center for Advancing Translational Sciences [NCATS]
NIH Chemical Genomics Center [NCGC]
U.S. Environmental Protection Agency [EPA]
National Institutes of Environmental Health Sciences [NIEHS]
National Toxicology Program [NTP]
U.S. Food and Drug Administration [FDA]
HTRF phospho-H2AX (Ser139) assay (Cisbio Bioassays, US) enables the quantitative detection of the histone variant H2AX when phosphorylated on serine 139. When double-stranded DNA breaks, either by ionizing radiation or endogenous physiological processes, H2AX becomes phosphorylated at Ser139. This phospho-Ser139 serves as a sensitive biomarker for the detection of such breaks, localizing the site of DNA repair. So, HTRF phospho-H2AX Ser139 is a pertinent assay to study genome stability, the cell cycle, DNA repair, and it serves as a biomarker for cancer, and to understand aging. Wild type CHO-K1 cells were used to identify the inducers of Phospho-H2AX Ser 139 from the Tox21 compound collections. Also cytotoxicity of the Tox21 10K compound library against the CHO-K1 cell line was tested by measuring the cell viability using CellTiter-Glo assay (Promega, Madison, WI).
Tox21 Assay Protocol Summary:
The CHO-K1 cells suspended in culture medium containing 10% FBS were dispensed at 1000 cells/ 3 ul/well in 1536-well white wall/solid bottom plates (Greiner Bio-One North America, NC) using a Multidrop Combi (Thermo Fisher Scientific Inc., Waltham, MA). After the assay plates were incubated at 37C overnight, 23 nl of compounds at 15 concentrations (from 5-48 columns) or positive control (from 1 to 4 columns) were transferred to the assay plates using a Pintool station (Wako, San Diego, CA) into each well resulting in a final DMSO concentration of 0.76%. After 3hr incubation at 37C, 3 uL/well CellTiter-Glo luminescent cell viability reagent (Promega Corporation, Madison, WI) was added using a Flying Reagent Dispenser (FRD) (Aurora Discovery, CA). After incubation at room temperature for 30 min, the luminescence intensity was read using a ViewLux plate reader (PerkinElmer, Waltham, MA).
In general terms: Quantitative high-throughput screening tests each substance at several concentrations.
Take `Cc1c(Cl)cccc1Nc1ccccc1C(=O)O`: the Potency entry was “inactive”.
The entry for `CCCCCCC/C=C/C=O` is “inactive”; for `CC(C)CCCCCCCOC(=O)c1ccc(C(=O)OCCCCCCCC(C)C)c(C(=O)OCCCCCCCC(C)C)c1` it is “inactive”; for `CC(C(=O)O)c1ccc(/C=C2\CCCCC2=O)cc1` (stereo not given) it is “inactive”.
The same measure for `CCCCOC(=O)CC#N`: “inactive”; for `Sc1nc(S)nc(S)n1`: “inactive”; for `O=C(O)c1cccc(C(=O)O)c1C(=O)O`: “inactive”.
The entry for `CCOc1ccccc1O` is “inactive”; for `CCCCCCCCCCCCSC#N` it is “inactive”.
As for `CC(=O)OCC(=O)[C@@]1(O)CC[C@H]2[C@@H]3CCC4=CC(=O)C=C[C@]4(C)[C@@]3(F)[C@@H](O)C[C@@]21C`, the Potency entry is “inactive”.
The same measure for `Cc1cccc(C)c1NC(=O)CN1CCCC1`: “inactive”; for `O=C(O)c1cc(C(=O)O)cc([N+](=O)[O-])c1`: “inactive”; for `O=C(Cl)c1cc(Cl)cc(Cl)c1`: “inactive”.
The same measure for `Oc1ccc(CCNCCCCCCNCCc2ccccc2)cc1O`: “inactive”; for `CCOC(=O)CC(O)(CC(=O)OCC)C(=O)OCC`: “inactive”.
For `O=C(c1ccco1)N1CCNCC1`, the Potency entry was “inactive”.
As to `O=c1[nH]nc(-c2ccc([N+](=O)[O-])o2)o1`, the Potency result is “inactive”.
Consider `CCCCCCCCC(=O)OCC(C)OC(=O)CCCCCCCC` (stereo not given), for which the Potency entry was “inactive”.
For the compound `Nc1ccc(-c2ccc(F)cc2)cc1`, the Potency result was “inactive”.
`C=CC(=O)OCCCCCCCCCC`: the Potency entry was “inactive”.
On to `CC(=O)c1ccc(Cl)c(Cl)c1Cl`, for which the Potency entry is “inactive”.
As for `C=C(C)C(=O)OCCCCCCCCCCOC(=O)C(=C)C`, the Potency result is “inactive”.
On to `COc1ccc(CN(CCN(C)C)c2ncccn2)cc1`, for which the Potency result is “inactive”.
The entry for `CC1(COc2ccc(CC3SC(=O)NC3=O)cc2)CCCCC1` (stereo not given) is “inactive”; for `C/C(=C\C(C)CC(C)CC(C)C)C1CC(=O)OC1=O` (stereo not given) it is “inactive”; for `O=C(O)c1cccnc1Nc1cccc(C(F)(F)F)c1` it is “inactive”.
The entry for `CC(CN=Cc1ccccc1O)N=Cc1ccccc1O` (stereo not given) is “inactive”.
The same measure for `COC(=O)C(C)(C)C`: “inactive”; for `OCC(O)c1ccccc1` (stereo not given): “inactive”.
Turning to `OCCCO`, the Potency result is “inactive”.
The same measure for `SCCOCCOCCS`: “inactive”.
The same measure for `CC(C)(C)c1ccc(CCC=O)cc1`: “inactive”; for `CCCCCCCCCCCCCCCCN`: “inactive”.
Take `Nc1cccc2c(=O)[nH][nH]c(=O)c12`: the Potency result is “inactive”.
The same measure for `Cc1ccc(NC=O)c(C)c1`: “inactive”; for `Clc1nc2ccccc2nc1Cl`: “inactive”.
`O=C(O)c1ccncc1`: the Potency result was “inactive”.
For `NCCOCCOCCN`, the Potency result was “inactive”.
As to `C=C[Si]1(C)O[Si](C)(C=C)O[Si](C)(C=C)O[Si](C)(C=C)O1` (stereo not given), the Potency entry is “inactive”.
As for `CC/C=C/CCO`, the Potency entry is “inactive”.
